# From PubChem BioAssay (NCI)
# Values joined by “and” are separate entries in the source; they are usually repeats but may differ in a detail not shown here. Equal entries are not always repeated. The panel holds about 83,000 compounds, 20% with a hit somewhere; the sample as a whole holds those more often.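 Plates (96-well) were seeded with cells, treated with compound at one concentration, and incubated for 48 hours before percent growth was determined.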 A number with no mark means an inactive call. Active and inactive are the calls of the source.
# System: M14 melanoma
# Assay: NCI-60 one-dose screen, 48 h (100 = growth as untreated, 0 = no growth, -100 = all killed)
# Details: 10 µM
# Method: Growth inhibition of the M14 human tumor cell line is measured as a screen for anti-cancer activity. Cells are grown in 96 well plates and exposed to the test compound for 48 hours. Compounds are tested at a single concentration, which is 10^-5 M for most compounds. The reported endpoint is percent growth (GI% or GIPRCNT), where numbers from 0 - 100% represent growth inhibition, and numbers from -100% - 0 represent cell death. For example, a value of 40 represents 60% growth inhibition. A value of 0 means no net growth occurred over the course of the experiment. A value of -40 indicates 40% of cells at the beginning of the experiment died by the end of the experiment. A value of -100 means all cells are dead at the end of the experiment.
# NCI-60 Human Tumor Cell Lines Screen was performed using the standard one-dose NCI protocol, which is described in more detail at https://dtp.cancer.gov/discovery_development/nci-60/default.htm.
# Compounds with GIPRCNT values below 10 were considered active. Activity score was based on GIPRCNT using the following formula: […]
# Score is 0 for GIPRCNT values of 100 or above, 50 for GIPRCNT values of 0, and 100 for GIPRCNT values of -100.
row,Structure (SMILES),growth [%]
1,CC(=O)/C=C/c1ccc(OCc2ccc(C(C)(C)C)cc2)cc1,67
2,O=C(/C=C/c1cccc(Oc2ccc(Cl)cc2)c1)c1ccccc1,89.5

# Same assay, conditions: 10 µM unless noted
row,Structure (SMILES),growth
1,COC1=CC(c2ccc[nH]2)=N/C1=C\c1[nH]c(C)c(C(=O)Oc2ccccc2)c1C,-59.2% (active)
2,CCCN1C(=O)/C(=c2\sc3n(c2=O)NC2C(N=3)N(CC)C(=O)N2CC)c2ccccc21 (stereo not given),23.3%
3,COc1cc(OC)cc(-c2ccc(-c3ccc(C(=N)N)cn3)s2)c1,95.7%
4,N#Cc1ccccc1-c1ccc(Cn2c(-c3cscn3)nc3c(Cl)cccc32)cc1,87.1%
5,O=C(/C=C/c1cccs1)Nc1ncc(Cc2ccc(Cl)c(Cl)c2)s1,29%
6,CC/C=C\C/C=C\C[C@H](O)C/C=C1/C(=O)C=C[C@@H]1C/C=C\CCCC(=O)OC,-23% (active)
7,O=C(Cn1cc(CN2CCN(c3ccnc4cc(Cl)ccc34)CC2)nn1)Nc1cccc([N+](=O)[O-])c1,103%
8,CC1=CC(C)(C)NC(=S)N1c1ccc(Cl)cc1,102% and 95%
9,CN1CCN(Cc2ccc(NC(=O)c3cccc(C#Cc4c(N)ncc5ccc(F)cc45)c3)cc2C(F)(F)F)CC1,-71% (active)
10,Cc1nc2sc(C(=O)Nc3cccc(Cl)c3C)c(N)c2cc1C(O)c1ccccc1 (stereo not given),7.42% (active)
11,COc1ccccc1/C=C1\COc2ccc(O)c(O)c2C1=O,29%
12,CN(C)C1CCN(C(=O)c2ccc(NC(=O)Nc3ccc(-c4nc(N5CCOCC5)c5cccn5n4)cc3)cc2)CC1,-0.109% (active)
13,Cc1cc(N2CCCCC2)nc(NCc2cc(Nc3ccnc4cc(Cl)ccc34)ccc2F)n1,-67.8% (active)
14,[Cu+].[NH-][C@H]1C[N-]C(=O)[C@H]([C@H]2CCN=C(N)N2)[N-]C(=O)/C(=C\NC(N)=O)[N-]C(=O)[C@H](CNC(=O)C[C@@H](N)CCCN)[N-]C(=O)[C@H](CO)[N-]C1=O,104%
15,C[C@@H]1O[C@@H](O[C@H]2[C@@H](OC(=O)[C@]34CCC(C)(C)C[C@H]3C3=CC[C@@H]5[C@@]6(C)C[C@H](O)[C@H](O[C@@H]7O[C@H](CO)[C@@H](O)[C@H](O)[C@H]7O)[C@@](C)(CO)[C@@H]6CC[C@@]5(C)[C@]3(C)C[C@H]4O)OC[C@@H](O)[C@@H]2O)[C@H](O)[C@H](O[C@@H]2OC[C@@H](O)[C@H](O[C@@H]3OC[C@](O)(CO)[C@H]3O[C@@H]3OC[C@@H](O)[C@H](O)[C@H]3O)[C@H]2O)[C@H]1O[C@@H]1OC[C@](O)(CO)[C@H]1O,75.9%
16,COc1ccc(N2CCN(S(=O)(=O)c3oc(-c4ccccc4)nc3C#N)CC2)cc1,47.4%
17,CC(=O)Nc1c(I)c(NC(C)=O)c(I)c(C(=O)O)c1I,95.9% and 104%
18,C=C1CCC2C3(C)COC(c4ccc(NC(C)=O)cc4)OC3CCC2(C)C1C/C=C1/C(=O)OCC1O (stereo not given),76.3%

row,Structure (SMILES),growth
1,Cc1ccc2nc3ccccc3c(NCc3ccc(Cl)cc3)c2c1,-17.1% (active)
2,Nc1ccc(S(=O)(=O)c2ccc(N)cc2)cc1,101% and 97.5%
3,O=c1c2c([nH]c3ccccc13)CCCC2,98.5% and 15.6%
4,COc1ccc(-c2csc(NC(=O)CN3CCN(CCO)CC3)n2)cc1NS(=O)(=O)c1cccc2c(N(C)C)cccc12,-73.6% (active)
5,CCN(CC)CC(=O)Nc1ccc2ncnc(Nc3ccc(Oc4cccc(F)c4)c(Cl)c3)c2c1,-33.8% (active)
6,COc1ccc(C/C(C)=C(\c2ccc(O)cc2)c2ccc(OCCCN(C)C)cc2)cc1,99.4%
7,C=C1C(=O)O[C@H]2[C@H]1CC/C(COC(=O)NCCCCNC(=O)OC/C1=C/CC[C@@]3(C)O[C@H]3[C@H]3OC(=O)C(=C)[C@@H]3CC1)=C\CC[C@@]1(C)O[C@@H]21,11.5%
8,CN(Cc1ccccc1)c1nc(Cl)c(C2CC(c3ccc4c(c3)OCO4)=NN2c2cc(Cl)cc(Cl)c2)s1 (stereo not given),99.5%
9,O=C1Nc2ccccc2/C1=C/c1cccn1CCCCCn1c2ccccc2c(=O)c2ccccc21,73.3%
10,COc1ccc(-c2cc(=O)c3c(O)cc(O)cc3o2)cc1,118% and 122%
11,CC1(Cc2ccccc2)CC2=C(C(=O)O1)C(c1ccccc1)NC(=O)N2 (stereo not given),98%
12,CCCCCCCC/C=C\CCCCCCCCOc1ccccc1CC(=O)NCC[N+]1(C)CCOCC1,75.6%
13,COc1ccc(Nc2nn3c(SCC(=O)c4ccc(C)cc4)nnc3s2)cc1,99.2%
14,CCCCC1=C(Br)C(=O)c2nc(C)ccc2C1=O,96%
15,O=C1/C(=C/c2cn(-c3ccccc3)nc2-c2ccccc2)SC(=S)N1c1ccccc1,97.2%
16,CN1Cn2c(ccc2C(F)(F)F)C(=O)CS1(=O)=O,104%
17,NS(=O)(=O)OCC1OC(n2cnc3cncnc32)C(O)C1O (stereo not given),31.1% [0.1 µM] and 16.6% [0.1 µM]
18,CCOc1ccc(C(=O)Cc2ccccc2)cc1,114% and 106%

# Same assay, conditions: 100 µM
row,Structure (SMILES),growth
1,CC(=O)/C=C/c1ccc(OCc2ccc(C(C)(C)C)cc2)cc1,10.5%
2,O=C(/C=C/c1cccc(Oc2ccc(Cl)cc2)c1)c1ccccc1,-54.4% (active)
